Here are results for five compounds from PubChem BioAssay (NCATS).

Test [1] can be described thus: Viability qHTS for spleen associated tyrosine kinase inhibitor (SYKi) naive MV4-11 cells (AID 1963823). Also: nearly all actives have a fitted effect of over 40% in size. To be noted: MV4-11 AML viability, CellTiter-Glo luminescence, 72 h; series mostly up to 45 µM. In outline:
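Cells: MV4-11, SYK inhibitor naive, 500 per well. Treatment: library compounds, 72 hr, 37 C, 5% CO2. Read-out: CellTiter-Glo luminescence after 10 min RT.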
A general note: qHTS replaces the single test concentration by a dilution series.

Test [2] in a line: Viability qHTS for spleen associated tyrosine kinase inhibitor (SYKi) drug resistant MV4-11 cells (AID 1963824). Also: nearly all actives have a fitted effect of over 35% in size. To be noted: SYKi-resistant MV4-11 viability, CellTiter-Glo, 72 h; series mostly up to 45 µM. In outline:
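SYK-inhibitor-resistant MV4-11 AML cells were seeded at 500 per well onto compound and cultured 72 hours (37 °C, 5% CO2). CellTiter-Glo was then added, and after 10 min at room temperature, luminescence gave viability.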

Test [3] in a line: Quantitative highthroughput screen to assess conditional lethalithy of NOMO1 cells grown in RPMI1640 with untreated serum (RPMI+s) (AID 1963876). Also: nearly all actives have a fitted effect of over 35% in size.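 As to Viability: 100% = DMSO wells and 0% = empty wells without cells.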 To be noted: NOMO1 AML cells in RPMI+serum, CellTiter-Glo viability, 48 h; series mostly up to 45.8 µM. In outline: (§1)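 Each medium arm—HPLM with 10% dialyzed FBS, or RPMI1640 with 5 mM glucose and 10% untreated or dialyzed FBS—was screened against an 11-point, 3-fold compound titration for 48 h at 37 °C, with CellTiter-Glo luminescence as endpoint.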
On the technique in general: In ATP-based viability assays light output follows the ATP content of the culture.

Test [4] can be described thus: Quantitative highthroughput screen to assess conditional lethalithy of NOMO1 cells grown in RPMI1640 with dialyzed fetal bovine serum (RPMI+ds) (AID 1963877). Also: nearly all actives have a fitted effect of over 30% in size.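 As to Viability: 100% = DMSO control wells and 0% = empty wells.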 The conditions noted are these: NOMO1 in RPMI+dialyzed FBS viability, ATP luminescence, 48 h; series mostly up to 45.8 µM. In outline:
as §1

A short description of test [5]: Quantitative highthroughput screen to assess conditional lethalithy of NOMO1 cells grown in Human Plasma-Like Medium with dialyzed fetal bovine serum (HPLM+ds) (AID 1963878). Also: nearly all actives have a fitted effect of over 35% in size.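 As to Viability: 100% = DMSO wells and 0% = empty wells on each plate.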 The conditions noted are these: NOMO1 AML cells in HPLM+ds, CellTiter-Glo viability, 48 h; series mostly up to 45.8 µM. In outline: as §1
A short description of test [6]: Quantitative highthroughput screen to assess conditional lethalithy of P12 Ichikawa cells grown in Human Plasma-Like Medium with dialyzed fetal bovine serum (HPLM+ds) (AID 1963879). Also: nearly all actives have a fitted effect of over 35% in size. To be noted: ATP luminescence, 48 h; Potency: viability; series mostly up to 45.8 µM. In outline: as §1
Test [7] in a line: Quantitative highthroughput screen to assess conditional lethalithy of P12 Ichikawa cells grown in RPMI1640 with dialyzed fetal bovine serum (RPMI+ds) (AID 1963880). Also: nearly all actives have a fitted effect of over 35% in size.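 As to Viability: 100% = DMSO wells and 0% = empty wells on each plate.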 The conditions noted are these: ATP luminescence, 48 h; Potency: P12-Ichikawa viability; series mostly up to 45.8 µM. In outline: as §1
The nature of test [8]: Quantitative highthroughput screen to assess conditional lethalithy of P12 Ichikawa cells grown in RPMI1640 with untreated serum (RPMI+s) (AID 1963881). Also: nearly all actives have a fitted effect of over 35% in size.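 As to Viability: 100% = DMSO wells and 0% = empty wells without cells.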 The conditions noted are these: ATP luminescence, 48 h; Potency: viability; series mostly up to 45.8 µM. In outline:
as §1

The nature of test [9]: Quantitative highthroughput screen to assess conditional lethalithy of SEM cells grown in Human Plasma-Like Medium with dialyzed fetal bovine serum (HPLM+ds) (AID 1963882). Also: nearly all actives have a fitted effect of over 35% in size. To be noted: SEM B-ALL cells in HPLM+ds, CellTiter-Glo viability, 48 h; series mostly up to 45.8 µM. In outline: as §1
The nature of test [10]: Quantitative highthroughput screen to assess conditional lethalithy of SEM cells grown in RPMI1640 with unreated serum (RPMI+s) (AID 1963883). Also: nearly all actives have a fitted effect of over 35% in size.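 As to Viability: 100% = DMSO wells and 0% = empty wells without cells.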 The conditions noted are these: SEM B-ALL cells, CellTiter-Glo viability, 48 h; series mostly up to 45.8 µM. In outline: as §1
The nature of test [11]: Cellular viability qHTS for adrenocortical cancer (ACC) cell line SW-13 (AID 1963989). Also: nearly all actives have a fitted effect of over 65% in size.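 As to activity (max response): cells grown in serum-free medium with ITS supplement; % is scaled to controls: 0 for no effect and ±100 for the full control effect.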 To be noted: SW-13 ACC cells viability, CellTiter-Glo, 48 h; activity (max response): stronger effect = lower value. In outline:
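Viability was read as CellTiter-Glo luminescence after 48 h compound treatment (up to 46 uM final) of SW-13 cells grown serum-free; titration curves were fit with a four-parameter logistic model to give IC50 and efficacy.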

Test [12] is described as follows: Cellular viability qHTS for adrenocortical cancer (ACC) cell line NCI-H295R (AID 1963990). Also: nearly all actives have a fitted effect of over 60% in size. To be noted: CellTiter-Glo ATP luminescence, 48 h; series mostly up to 46.1 µM. In outline: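 CellTiter-Glo ATP luminescence, read 48 h after compound addition, measured viability of NCI-H295R adrenocortical cells grown serum-free with ITS. Final concentrations spanned up to 46 uM. Data normalized to DMSO and doxorubicin, fitted for IC50 and maximal response.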

A short description of test [13]: Quantitative highthroughput screen to assess conditional lethalithy of SEM cells grown in RPMI1640 with dialyzed fetal bovine serum (RPMI+ds) (AID 1963884). Also: nearly all actives have a fitted effect of over 35% in size. The conditions noted are these: SEM B-ALL cells, RPMI+dialyzed FBS, CellTiter-Glo viability, 48 h; series mostly up to 45.8 µM. In outline: as §1

Values joined by “and” are separate entries in the source; they are usually repeats but may differ in a detail not shown here. Equal entries are not always repeated. Records with an inconclusive call do not appear. A structure can be active in one record and inactive in another. Active and inactive are the calls of the source. Calls follow the shape of the dose curve; as a rule, active = well fitted curve in the direction sought with a large enough effect; inconclusive = small, poorly fitted or top-dose-only effect, or another doubt; inactive = no such curve, though single readings can be large; an effect the other way counts as inactive or inconclusive.
Potency is read from the fitted curve at half-maximal effect.

As for `CCCS(=O)(=O)Nc1ccc(F)c(C(=O)c2c[nH]c3ncc(-c4ccc(Cl)cc4)cc23)c1F`, the values for the Potency in [1] and in [2] were 14.8 µM (active) and 16.6 µM (active), respectively. For the same compound, the Potency result in [3], in test [4], in [5], in test [6], in test [7] and in [8] was “inactive” each time. In addition, the Potency entry in test [9], in test [10] and in test [12] was “inactive” each time. Further, in test [11], the activity (max response) is -1.45% (inactive).

Turning to `COc1ccc(COc2cc3oc(=O)c4cc(C(C)O)ccc4c3cc2OC)cc1` (stereo not drawn), the Potency entry in [1], in [3], in test [4], in [5], in [6] and in test [7] was “inactive” in each case. The Potency entry in test [12] is “inactive”. The Potency in [2] was 8.2 µM (active) and 4.68 µM (active); in test [8], 18.7 µM (active); in [9], 18.7 µM (active).

As for `C=C1C(=O)[C@@]23C(CC[C@@H]1[C@H]2O)[C@@]12CO[C@]3(O)[C@@H](O)[C@@H]1C(C)(C)CC[C@@H]2O` (stereo partly drawn), the Potency in [1] is 1.32 µM (active); in test [2], 1.3 µM (active); in test [3] it was 20.9 µM (active); in test [4], 23.5 µM (active); in test [5], 18.7 µM (active); in [6] it was 13.2 µM (active). Also, the Potency in test [7] was 7.43 µM (active); in test [8] it was 7.43 µM (active); in test [9] it was 8.33 µM (active); in test [10] it was 3.72 µM (active); in [11] it was 28.2 µM (active); in [12], 10 µM (active).

`O=C(NC1CCNCC1)c1[nH]ncc1NC(=O)c1c(Cl)cccc1Cl`: the Potency in test [1] was 0.59 µM (active); in test [2], 0.411 µM (active); in [3] it was 1.32 µM (active); in test [4] it was 1.18 µM (active); in [5], 1.18 µM (active); in test [6], 1.66 µM (active). The Potency in test [7] is 2.35 µM (active); in test [8], 1.48 µM (active); in test [9] it was 1.05 µM (active); in [13], 1.32 µM (active); in [11], 1.12 µM (active); in test [12], 15.8 µM (active).

With `NCCc1ccc(O)c(O)c1`, the Potency in test [1] is 20.9 µM (active); in test [2], “inactive and 18.6 µM (active)”; in [3] it was 14.8 µM (active); in test [4], 14.8 µM (active); in test [5], 9.35 µM (active); in test [9] it was 18.7 µM (active). Also, in test [13], the Potency is 26.4 µM (active). Also, the Potency entry in test [6], in [7], in test [8] and in test [12] was “inactive” each time. Moreover, the activity (max response) in test [11] was -9.5% (inactive) and -1.11% (inactive).
